Experimental data: the supplement of paper PMC9135407
Where “and” joins values, the source holds several entries; their conditions need not be identical. Equal values may be shown once. Where a name gives a salt, the structure may show the parent alone. In all, about 5,800 compounds went through this assay and about 620 (11%) showed activity. The sample as a whole holds a higher share of actives than the screen did. A number with no mark means an inactive call.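 Rule for the calls: active = score above a cut-off or among the top three wells of a plate; in these data no inactive exceeds 0.85.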

Test system: primary human hepatic stellate cells (donor 1)
Test: scaled lipid accumulation score (0 = DMSO-like, 1 = nortriptyline-like); higher = stronger HSC inactivation (lipid re-accumulation), active = hit call of the paper
Conditions: 48 h
[1] = library stock concentration: 10 mM
[2] = library stock concentration: 1 mM
[3] = library stock concentration: 80 uM
[4] = library stock concentration: 400 uM
[5] = library stock concentration: 2 mM
[6] = library stock concentration: 3.33 mM

With `CCCCC(CC)COc1ccc(-c2nc(-c3ccc(OC)cc3)nc(-c3ccc(OCC(CC)CCCC)cc3O)n2)c(O)c1` (stereo not given) the “scaled lipid accumulation score” value [1] was ≤ 0.
In the case of `CCCCCC=CCC=CCCCCCCCCCC(=O)O` [11(Z),14(Z)-Eicosadienoic Acid], the “scaled lipid accumulation score” value [2] is reported as ≤ 0.
`Oc1ccc(Nc2nc(-c3ccc(Cl)cc3)cs2)cc1` was tested, and the “scaled lipid accumulation score” value [3] was ≤ -0.001, the “scaled lipid accumulation score” value [4] was ≤ -0.001 and the “scaled lipid accumulation score” value [5] was ≤ -0.001. For the same compound, the “scaled lipid accumulation score” value [6] was ≤ -0.009 and the “scaled lipid accumulation score” value [1] was 0.141 and 0.011.
`Cc1cccc(Nc2nc(-c3ccncc3)cs2)c1` [listing 1 of 2 here] was tested, and the “scaled lipid accumulation score” value [6] was 0.881 (active) and the “scaled lipid accumulation score” value [1] was 1.24 (active).
`Cc1cccc(Nc2nc(-c3ccncc3)cs2)c1` [listing 2 of 2 here] was tested, and the “scaled lipid accumulation score” value [2] was ≤ 0.
In the case of `Oc1ccc(Nc2nc(-c3ccc(Cl)cc3)cs2)cc1` [Sphingosine Kinase Inhibitor 2], the “scaled lipid accumulation score” value [2] is reported as 0.058.
With `C[C@H]1Oc2cc(cnc2N)-c2c(nn(C)c2C#N)CN(C)C(=O)c2ccc(F)cc21` the “scaled lipid accumulation score” value [3] was ≤ 0, the “scaled lipid accumulation score” value [4] was ≤ 0 and the “scaled lipid accumulation score” value [5] was 0.031. The “scaled lipid accumulation score” value [1] was ≤ 0.
`C[C@H]1COc2c(C3(N)CC3)c(F)cc3c(=O)c(C(=O)O)cn1c23` [Pazufloxacin] was tested, and the “scaled lipid accumulation score” value (library stock concentration: 6.3 mM) was ≤ 0.
In the case of `C[C@H]1COc2c(C3(N)CC3)c(F)cc3c(=O)c(C(=O)O)cn1c23`, the “scaled lipid accumulation score” value [1] is reported as 0.025 and ≤ 0.
With `Clc1ccccc1C(c1ccccc1)(c1ccccc1)n1ccnc1` [Clotrimazole] the “scaled lipid accumulation score” value was ≤ 0, the “scaled lipid accumulation score” value [6] was ≤ 0 and the “scaled lipid accumulation score” value (library stock concentration: 5.8 mM) was ≤ -0.001. The “scaled lipid accumulation score” value [1] was ≤ 0.
With `N=C(N)NC(=N)Nc1ccccc1` [1-Phenylbiguanide hydrochloride] the “scaled lipid accumulation score” value [1] was ≤ 0.
For `N=C(N)NC(=O)c1nc(Cl)c(N)nc1N` [Amiloride hydrochloride], the “scaled lipid accumulation score” value (library stock concentration: 7.5 mM) was ≤ -0.001 and the “scaled lipid accumulation score” value [1] was ≤ 0.
For `N=C(N)NC(=O)c1nc(Cl)c(N)nc1N`, the “scaled lipid accumulation score” value (library stock concentration: 18.8 mM) was ≤ -0.021.
`N=C(N)NC(=O)c1nc(Cl)c(N)nc1N` [Amiloride HCl] was tested, and the “scaled lipid accumulation score” value [6] was ≤ 0 and the “scaled lipid accumulation score” value [1] was ≤ 0.
In the case of `CS(=O)(=O)O.N=C(NC(=O)c1nc(Cl)c(N)nc1N)Nc1ccccc1` [Phenamil methanesulfonate], the “scaled lipid accumulation score” value [1] is reported as 1.15 (active).
`CC(=O)Nc1ccccc1` [Acetanilide] was tested, and the “scaled lipid accumulation score” value [6] was ≤ 0 and the “scaled lipid accumulation score” value [1] was ≤ 0 and 0.04.
With `N=C(N)NC(=O)c1nc(Cl)c(N)nc1N` [Amiloride hydrochloride dihydrate] the “scaled lipid accumulation score” value was ≤ 0.
`N=C(N)NC(=O)c1nc(Cl)c(N)nc1N` [Amiloride] was tested, and the “scaled lipid accumulation score” value (library stock concentration: 8.7 mM) was ≤ -0.006.
In the case of `N=C(NC(=O)c1nc(Cl)c(N)nc1N)Nc1ccccc1` [Phenamil], the “scaled lipid accumulation score” value (library stock concentration: 16.4 mM) is reported as 1.07 (active).
In the case of `CCCCCCCCCCCCCCCC(=O)NCCc1ccc(O)c(O)c1` [N-Palmitoyl Dopamine], the “scaled lipid accumulation score” value [2] is reported as ≤ 0.
With `CC[C@]1(O)C[C@@H]2CN(CCc3c([nH]c4ccccc34)[C@@](C(=O)OC)(c3cc4c(cc3OC)N(C)[C@H]3[C@@](O)(C(=O)OC)[C@H](OC(C)=O)[C@]5(CC)C=CCN6CC[C@]43[C@@H]65)C2)C1` [Vinblastine] the “scaled lipid accumulation score” value [6] was 0.782.
`CC[C@]1(O)C[C@@H]2CN(CCc3c([nH]c4ccccc34)[C@@](C(=O)OC)(c3cc4c(cc3OC)N(C)[C@@H]3C45CCN4CC=C[C@](CC)([C@H]45)[C@H](OC(C)=O)[C@]3(O)C(=O)OC)C2)C1` (stereo not given in full) [Vinblastine] was tested, and the “scaled lipid accumulation score” value [1] was 0.956 (active).
`CCCCC[C@@H](O)/C=C/[C@H]1[C@H](C/C=C\CCCC(=O)O)C(=O)C[C@@H]1O` [ent-Prostaglandin E2] was tested, and the “scaled lipid accumulation score” value [2] was ≤ 0.
In the case of `CC(C)=CC[C@@H](O)C1=CC(=O)c2c(O)ccc(O)c2C1=O` [Shikonin], the “scaled lipid accumulation score” value (library stock concentration: 6.9 mM) is reported as 0.554 and the “scaled lipid accumulation score” value (library stock concentration: 17.3 mM) is reported as ≤ -0.012.
`CCCCC[C@H](O)/C=C/[C@H]1[C@H](O)CC(=O)[C@@H]1C/C=C\CCCC(=O)NCCO` [Prostaglandin E2 Ethanolamide] was tested, and the “scaled lipid accumulation score” value [2] was ≤ 0.
With `CC(C1=C(CCN(C)C)Cc2ccccc21)c1ccccn1` (stereo in doubt) [(S)-(+)-Dimethindene maleate] the “scaled lipid accumulation score” value [1] was 0.162.
With `CCCCCC(O)/C=C/C=O` (stereo not given) [4-hydroxy Nonenal] the “scaled lipid accumulation score” value [2] was ≤ 0.
In the case of `CNC(=O)c1ccccc1Sc1ccc2c(/C=C/c3ccccn3)n[nH]c2c1`, the “scaled lipid accumulation score” value [4] is reported as 0.07, the “scaled lipid accumulation score” value [5] is reported as ≤ -0.005 and the “scaled lipid accumulation score” value [1] is reported as 0.024.
With `Cc1cc(C(=O)Nc2cc(Nc3ccc4c(/C=C/c5ccccn5)n[nH]c4c3)ccc2F)n(C)n1` [listing 1 of 2 here] the “scaled lipid accumulation score” value [4] was 0.035 and the “scaled lipid accumulation score” value [5] was 0.724.
In the case of `Cc1cc(C(=O)Nc2cc(Nc3ccc4c(/C=C/c5ccccn5)n[nH]c4c3)ccc2F)n(C)n1` [listing 2 of 2 here], the “scaled lipid accumulation score” value [1] is reported as 1.61 (active).
In the case of `CNC(=O)c1ccccc1Sc1ccc2c(/C=C/c3ccccn3)n[nH]c2c1` [Axitinib], the “scaled lipid accumulation score” value [3] is reported as ≤ -0.001, the “scaled lipid accumulation score” value [4] is reported as ≤ -0.001 and the “scaled lipid accumulation score” value [5] is reported as ≤ -0.001. The “scaled lipid accumulation score” value [6] was ≤ 0 and the “scaled lipid accumulation score” value [1] was ≤ 0 and ≤ -0.001.
`CCCCC[C@H](O)CC[C@@H]1[C@H]2Cc3cccc(OCC(=O)O)c3C[C@H]2C[C@H]1O` [Treprostinil] was tested, and the “scaled lipid accumulation score” value [2] was 0.05.
With `CCCC(=O)[O-].[Na+]` [Sodium Butyrate] the “scaled lipid accumulation score” value [2] was ≤ 0.
In the case of `CCCCCCCCCCOCCC(=O)O` [4-Oxatetradecanoic acid], the “scaled lipid accumulation score” value [2] is reported as 0.156.
In the case of `C1=CCOCc2cc(ccc2OCCN2CCCC2)Nc2nccc(n2)-c2cccc(c2)COC1` [Pacritinib], the “scaled lipid accumulation score” value [1] is reported as 0.932 (active).
In the case of `C1=N/C2=N/c3ccc(OCCN4CCCC4)c(c3)COC/C=C/COCc3cccc(c3)C(=C1)N2` [Pacritinib], the “scaled lipid accumulation score” value [3] is reported as 0.184, the “scaled lipid accumulation score” value [4] is reported as 0.686 and the “scaled lipid accumulation score” value [5] is reported as 0.473.
For `C1=N/C2=N/c3ccc(OCCN4CCCC4)c(c3)COC/C=C/COCc3cccc(c3)C(=C1)N2` [Pacritinib (SB1518)], the “scaled lipid accumulation score” value [6] was 0.536 and the “scaled lipid accumulation score” value [1] was 0.41.
For `Cn1c(N2CCCCS2(=O)=O)nc(C(=O)NCc2ccc(F)cc2)c(O)c1=O`, the “scaled lipid accumulation score” value [6] was 0.024 and the “scaled lipid accumulation score” value [1] was ≤ 0.
With `NCCNc1ncc(C(N)=O)c(Nc2cccc(C(F)(F)F)c2)n1` [Syk Inhibitor II] the “scaled lipid accumulation score” value [6] was 0.589.
With `CC1c2ccccc2CN1CC1=NCCN1` (stereo not given) the “scaled lipid accumulation score” value [1] was 0.014.
In the case of `CCCCC[C@H](O)/C=C/[C@H]1C2COC(C2)[C@@H]1C/C=C/CCCC(=O)O` (stereo not given in full), the “scaled lipid accumulation score” value [2] is reported as ≤ 0.
In the case of `CC[C@@H](C)Nc1cc(C(=O)N[C@H]2C[C@H]3CC[C@@H](C2)N3c2ccc(C(=O)C3CC3)cn2)c(C)cc1C(N)=O`, the “scaled lipid accumulation score” value [6] is reported as 0.762.
For `CC[C@@H](C)Nc1cc(C(=O)NC2CC3CCC(C2)N3c2ccc(C(=O)C3CC3)cn2)c(C)cc1C(N)=O` (stereo not given in full), the “scaled lipid accumulation score” value [1] was 0.853 (active).
With `NC(=O)c1ccc[n+]([C@@H]2O[C@H](COP(=O)([O-])OP(=O)(O)OC[C@H]3O[C@@H](n4cnc5c(N)ncnc54)[C@H](OP(=O)(O)O)[C@@H]3O)[C@@H](O)[C@H]2O)c1` [Sodium beta-nicotinamide adenine dinucleotide phosphate] the “scaled lipid accumulation score” value [1] was ≤ -0.027.
`CC1Nc2ccc(Cl)cc2S(=O)(=O)N1` (stereo not given) was tested, and the “scaled lipid accumulation score” value [1] was ≤ -0.006.
In the case of `CC(=O)c1ncc([C@@H](O)[C@H](O)[C@H](O)CO)[nH]1` [2-Acetyl-5-tetrahydroxybutyl Imidazole], the “scaled lipid accumulation score” value [2] is reported as ≤ 0.
For `COc1ccc(/C=C/c2nc(NCCCN(C)C)c3ccccc3n2)cc1`, the “scaled lipid accumulation score” value [1] was 0.387.
In the case of `Cc1[nH]c2ccccc2c1CCNCc1ccc(/C=C/C(=O)NO)cc1` [Panobinostat (LBH589)], the “scaled lipid accumulation score” value [6] is reported as 0.728 and the “scaled lipid accumulation score” value [1] is reported as 0.587.
`O=c1cc(N2CCNCC2)oc2c(-c3ccccc3)cccc12` [listing 1 of 2 here] was tested, and the “scaled lipid accumulation score” value [1] was 1.28 (active).
For `O=c1cc(N2CCOCC2)oc2c(-c3ccccc3)cccc12` [LY-294,002 hydrochloride], the “scaled lipid accumulation score” value [1] was 0.089.
For `O=c1cc(N2CCOCC2)oc2c(-c3ccccc3)cccc12`, the “scaled lipid accumulation score” value [2] was 0.001, the “scaled lipid accumulation score” value [6] was ≤ 0 and the “scaled lipid accumulation score” value [1] was ≤ 0 and 0.005. The “scaled lipid accumulation score” value (library stock concentration: 16.3 mM) was ≤ -0.012.
`O=c1cc(N2CCNCC2)oc2c(-c3ccccc3)cccc12` [listing 2 of 2 here] was tested, and the “scaled lipid accumulation score” value [6] was 0.39.
For `CC[C@]1(O)C[C@H]2CN(CCc3c([nH]c4ccccc34)[C@@](C(=O)OC)(c3cc4c(cc3OC)N(C)[C@H]3[C@@](O)(C(=O)OC)[C@H](OC(C)=O)[C@]5(CC)C=CCN6CC[C@]43[C@@H]65)C2)C1.O=S(=O)(O)O` [Vinblastine sulfate], the “scaled lipid accumulation score” value [1] was 1.67 (active).
For `CCC1(O)CC2CN(CCc3c([nH]c4ccccc34)[C@@](C(=O)OC)(c3cc4c(cc3OC)N(C)C3[C@]45CCN4CC=C[C@@](CC)([C@@H](OC(C)=O)[C@]3(O)C(=O)OC)[C@H]45)C2)C1.O=S(=O)(O)O` (stereo not given in full) [Vinblastine sulfate salt], the “scaled lipid accumulation score” value [1] was 0.877 (active).
With `CCCCCCCCCCCCCCCCCC(=O)OC(CC(=O)O)C[N+](C)(C)C` (racemic) [DL-Stearoylcarnitine chloride] the “scaled lipid accumulation score” value [1] was 0.037.
`CCCCCCCCCCCCCCCC(=O)OC[C@H](O)[C@H]1OC(=O)C(O)=C1O` [Ascorbyl palmitate] was tested, and the “scaled lipid accumulation score” value (library stock concentration: 4.8 mM) was 0.002.
In the case of `CC(=O)N[C@@H](CCC(=O)O)C(=O)O` [Acetylglutamic acid], the “scaled lipid accumulation score” value [1] is reported as ≤ 0.
For `CCCCN1CCCC1CNC(=O)c1cc(C#N)c2ccccc2c1OC` (stereo not given) [Nafadotride], the “scaled lipid accumulation score” value [1] was 0.668 and 0.214.
In the case of `CS(=O)(=O)c1ccc(-c2nc(-c3ccc(F)cc3)c(-c3ccncc3)[nH]2)cc1`, the “scaled lipid accumulation score” value [6] is reported as ≤ 0.
For `CN(C)CC[C@@H](c1ccc(Br)cc1)c1ccccn1`, the “scaled lipid accumulation score” value [1] was ≤ 0.
